Test results taken from PubChem BioAssay (NCATS).
“And” between values parts separate entries of the source, which are not always exact repeats. Identical values can stand only once. Inconclusive results are not listed. The source holds several records for some structures; these can differ, active in one and inactive in another. The source made the active and inactive calls. Unless noted, the call rests on the fitted dose curve; in most records, active means well fitted curve in either direction with a large enough effect (not every such curve was filed as active); inconclusive means small, poorly fitted or top-dose-only effect, or another doubt; inactive means flat fitted curve, though single readings scatter.

Legend:
[1] = AP1 Signaling Pathway (AID 357); further: on the % scale 0 is the no-effect control and ±100 the full control effect
In short: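 ME-180 cells with beta-lactamase reporter under AP-1 response element, stimulated with EC50 EGF; compounds tested in titration series, 5 h at 37 °C. CCF4 substrate added 2.5 h at room temperature; 460/530 nm emission ratio gave %activity and AC50.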

[2] = molecular target: Cytochrome P450 1A2 (Homo sapiens) (UniProt P05177); assay: p450-cyp1a2 (AID 410; calls by dose curve; further: potency means the concentration at half of the fitted maximal effect;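 on activity change, negative = inhibition: -100% = full effect of reference inhibitor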)
In short: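 Read-out is luminescence from luciferin produced by CYP1A2 demethylation of Luciferin-ME (100uM, at Km). Detection reagent stopped the 60 min NADPH-dependent reaction; signals were normalized to 57 uM furafylline.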

[3] = Stat Signaling Pathway (AID 446);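 further: ME-180 cervical cancer cells given 40 pM IL-6 alongside compound; SIE-controlled beta-lactamase reporter measured as 460/530 nm FRET emission ratio; on the % scale 0 is the no-effect control and ±100 the full control effect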
In short: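 Compound effects on IL-6-induced STAT reporter activity were measured in ME-180 cells. After overnight culture, cells were co-treated with 40 pM IL-6 for 5 hrs before beta-lactamase substrate loading at room temperature.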

[4] = molecular target: Mitogen-activated protein kinase 10 (Mus musculus) (UniProt Q61831); assay: JNK3 AlphaScreen Assay (AID 530);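 further: kinase came from lysate of stimulated human HepG2 cells; signal reports phosphorylation of biotinylated GST-cJun 1-79 at Ser73 with 10 µM ATP; on the % scale 0 is the no-effect control and ±100 the full control effect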
In short: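 Biotinylated GST-cJun(1-79) served as substrate for JNK3 in HepG2 lysates stimulated with IL-1beta and TNF-alpha. ATP was 10 uM final, pH 7.6. Ser73 phosphorylation was quantified by AlphaScreen (680 nm excitation).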

[5] = molecular target: 3',5'-cyclic-AMP phosphodiesterase 4B (Homo sapiens) (UniProt Q07343); assay: qHTS Assay for Inhibitors of PDE-IV (AID 607; active means well fitted activation curve with a large enough effect in the main read-out, with a control signal flat, not every such curve was filed as active; further: % of control where 0% means no effect)
In short: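 ACTOne HEK293 cells carry a modified cAMP-gated CNG channel and express endogenous PDE4; plated 1000 cells/well, compounds up to 22.9 uM final. Membrane-potential dye fluorescence (ex 535/em 590) was read; parental cells received 10 uM forskolin + 100 uM RO 20-1724.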

[6] = molecular target: Glucocorticoid receptor (Homo sapiens) (UniProt P04150); assay: GR-GFP Redistribution (AID 450;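 active means compounds whose dose series gives a full or clear partial fitted curve of increased nuclear translocation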; further: potency means the concentration at half of the fitted maximal effect); conditions: U2OS GR-GFP nuclear translocation, laser cytometry, 2 h
[7] = molecular target: Glucocorticoid receptor (Homo sapiens) (UniProt P04150); assay: GR-EFC Redistribution (AID 451; calls by dose curve; further: potency means the concentration at half of the fitted maximal effect); conditions: CHO-K1 GR-EFC translocation, beta-gal luminescence, 2 h
In short: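 CHO-K1 cells stably expressing nuclear-localized β-gal enzyme acceptor and GR fused C-terminally to the enzyme donor fragment; ligand-driven nuclear translocation restores β-gal by complementation. Compounds titrated up to 46 uM final, 2 h at 37 °C; luminescence read.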

[8] = molecular target: Lysosomal acid glucosylceramidase (Homo sapiens) (UniProt P04062); assay: Glucocerebrosidase-p2 (AID 348; in the data active means potency below about 10 µM; further: potency means the concentration at half of the fitted maximal effect); conditions: purified GBA, blue fluorogenic substrate, 40 min
In short: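 Normal human glucocerebrosidase (0.2 nM) with blue fluorogenic substrate (80 uM final) in citrate/phosphate pH 5.9 with 10mM sodium taurocholate, 0.01% tween-20; 40 min RT, NaOH/glycine stop; fluorescence Ex 365/Em 440; AC50 from a titration from 0.6 nM upwards.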

[9] = Cell Viability - Hek293 (AID 427;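 active means compounds whose dose-response curve shows a full or clear partial loss of cell viability, called from curve shape rather than a numeric limit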;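 further: potency means the concentration at half of the fitted maximal effect; cells exposed to compound for 40 hours at 37 °C before reading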); conditions: qHTS
In short: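 Luminescent ATP read-out (CellTiter-Glo, 20 min RT) after 40 hr compound exposure at 37 °C in complete medium. Signal normalized to DMSO (basal) and 100 uM tamoxifen (100% inhibition); concentration-response fitted with the standard Hill equation to give AC50.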

[10] = Cell Viability - HepG2 (AID 433; calls by dose curve;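 further: potency means the concentration at half of the fitted maximal effect; potency for ATP loss meaning cytotoxicity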); conditions: qHTS
In short: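 HepG2 hepatocellular carcinoma cells (1500/well) were treated with compounds for 40 h at 37 °C in complete medium; intracellular ATP was read by CellTiter-Glo luminescence. Data were normalized to DMSO and 100 uM tamoxifen, and AC50 came from Hill fits.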

[11] = Cell Viability - MRC5 (AID 434; calls by dose curve;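 further: potency means the concentration at half of the fitted maximal effect; potency reflects cytotoxicity seen as loss of intracellular ATP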); conditions: MRC5 lung fibroblast viability, qHTS
In short: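 Decrease in intracellular ATP, quantified by luciferase light output, reflects compound toxicity toward MRC5 cells exposed for 40 hr in complete culture medium. Concentration-response curves, scaled between DMSO and 100 uM tamoxifen, gave AC50 values.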

[12] = Cell Viability - SK-N-SH (AID 435; calls by dose curve;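 further: potency means the concentration at half of the fitted maximal effect; compound exposure lasted 40 h at 37 °C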); conditions: SK-N-SH neuroblastoma cell viability qHTS
In short: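 SK-N-SH human neuroblastoma cells (1500/well) were exposed to compounds in complete medium for 40 h at 37 °C, and intracellular ATP was then measured by CellTiter-Glo luminescence. AC50 was taken from Hill fits, normalized to DMSO and 100 uM tamoxifen.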

[13] = Cell Viability - N2a (AID 540; active means well fitted curve in the direction sought with a large enough effect; an effect the other way counts as inactive or inconclusive;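 further: plate controls were DMSO alone for no effect and tamoxifen control for full effect; nearly all actives have a fitted effect of over 45% in size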); conditions: N2a mouse neuroblastoma cell viability; at 92.2 µM (top of the series)
In short: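 In this qHTS cytotoxicity screen, ATP-dependent luciferase luminescence reports viable N2a cells after a 40 hr compound exposure in complete culture medium. Potencies are AC50 values from standard Hill equation fits.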

[14] = Cell Viability - NIH 3T3 (AID 541; active means well fitted curve in the direction sought with a large enough effect; an effect the other way counts as inactive or inconclusive;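 further: plate controls were DMSO alone for no effect and tamoxifen positive control for full effect; nearly all actives have a fitted effect of over 25% in size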)
In short: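 In this cytotoxicity screen, acute toxicity is scored as an ATP drop measured by CellTiter-Glo in NIH 3T3 fibroblasts following a 40 hr, 37 °C incubation with compound.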

[15] = Cell Viability - HUV-EC-C (AID 542; active means well fitted curve in the direction sought with a large enough effect; an effect the other way counts as inactive or inconclusive; further: on the % scale 0 is the no-effect control and ±100 the full control effect; nearly all actives have a fitted effect of over 35% in size)
In short: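 Concentration-dependent ATP loss in HUV-EC-C cells is the measure. Exposure lasts 40 hr at 37 °C; luminescence follows CellTiter-Glo addition, and Hill fits give AC50.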

[16] = Cell Viability - H-4-II-E (AID 543; active means well fitted curve in the direction sought with a large enough effect; an effect the other way counts as inactive or inconclusive; further: on the % scale 0 is the no-effect control and ±100 the full control effect; nearly all actives have a fitted effect of over 35% in size)
In short: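 AC50 from Hill-modelled qHTS concentration-response curves. H-4-II-E rat hepatoma cells in complete medium, 40 hr exposure at 37 °C, viability by CellTiter-Glo ATP luminescence.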

[17] = Cell Viability - SH-SY5Y (AID 544; active means well fitted curve in the direction sought with a large enough effect; an effect the other way counts as inactive or inconclusive;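 further: 0% = DMSO alone and -100% = 100 µM tamoxifen; nearly all actives have a fitted effect of over 55% in size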); conditions: SH-SY5Y neuroblastoma cell viability; at 92.2 µM (top of the series)
In short: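 Quantitative HTS in SH-SY5Y neuroblastoma cells, 40 hr treatment at 37 °C, ATP content by luciferase luminescence; AC50 from Hill fits.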

[18] = Cell Viability - Renal Proximal Tubule (AID 545; active means well fitted curve in the direction sought with a large enough effect; an effect the other way counts as inactive or inconclusive;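 further: 0% = DMSO only and -100% = 100 µM tamoxifen; nearly all actives have a fitted effect of over 40% in size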)
In short: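 Primary rat renal proximal tubule cells (1000/well) were treated with compounds for 40 hr at 37 °C in complete medium. Intracellular ATP was measured by CellTiter-Glo luminescence, and AC50 values came from Hill-equation fits of concentration-response data.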

[19] = Cell Viability - Mesenchymal (AID 546; active means well fitted curve in the direction sought with a large enough effect; an effect the other way counts as inactive or inconclusive;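 further: cells exposed to compound for 40 hours before reading; 0% = DMSO only and -100% = 100 µM tamoxifen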); conditions: mesenchymal cells viability, qHTS; at 91.7 µM (top of the series)
In short: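 In this qHTS cytotoxicity format, glomerulus-derived human mesenchymal kidney cells received compound for 40 hr, then luciferase-based ATP quantitation. Concentration-response data were fitted with the Hill equation.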

[20] = Cellular Toxicity (caspase-3) HepG2 (AID 654; active means well fitted curve in the direction sought with a large enough effect; an effect the other way counts as inactive or inconclusive;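 further: cells exposed to compound for 16 hours before reading; 0% = DMSO alone and 100% = caspase signal from 100 µM tamoxifen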)
In short: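 Concentration-response AC50 values reflect caspase-3/7 induction in HepG2 cells after 16 hours of compound exposure, quantified by luminescence from liberated aminoluciferin and referenced to 100 uM tamoxifen as full stimulation.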

Chain of 3',5'-cyclic-AMP phosphodiesterase 4B (Homo sapiens) (Q07343 whole entry, looked up): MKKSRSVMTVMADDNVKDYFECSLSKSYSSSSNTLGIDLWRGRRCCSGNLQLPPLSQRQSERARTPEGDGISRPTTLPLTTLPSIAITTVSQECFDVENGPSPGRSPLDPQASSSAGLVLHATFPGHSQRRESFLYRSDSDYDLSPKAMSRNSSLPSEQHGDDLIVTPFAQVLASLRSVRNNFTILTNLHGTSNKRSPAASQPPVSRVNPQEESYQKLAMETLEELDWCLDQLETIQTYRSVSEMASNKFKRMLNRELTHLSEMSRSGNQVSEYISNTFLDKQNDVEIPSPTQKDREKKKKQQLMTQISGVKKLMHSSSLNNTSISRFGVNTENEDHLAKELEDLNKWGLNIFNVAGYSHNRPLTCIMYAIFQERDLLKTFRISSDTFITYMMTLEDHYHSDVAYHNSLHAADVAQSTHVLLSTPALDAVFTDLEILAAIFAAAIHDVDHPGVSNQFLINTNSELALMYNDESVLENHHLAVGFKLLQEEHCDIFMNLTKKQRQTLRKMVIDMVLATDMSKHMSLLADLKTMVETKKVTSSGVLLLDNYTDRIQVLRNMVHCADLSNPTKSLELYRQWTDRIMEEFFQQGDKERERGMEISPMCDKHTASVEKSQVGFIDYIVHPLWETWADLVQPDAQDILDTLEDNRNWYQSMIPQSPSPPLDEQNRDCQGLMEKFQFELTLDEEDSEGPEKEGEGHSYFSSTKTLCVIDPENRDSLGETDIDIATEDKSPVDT
Chain of Cytochrome P450 1A2 (Homo sapiens) (P05177 whole entry, looked up): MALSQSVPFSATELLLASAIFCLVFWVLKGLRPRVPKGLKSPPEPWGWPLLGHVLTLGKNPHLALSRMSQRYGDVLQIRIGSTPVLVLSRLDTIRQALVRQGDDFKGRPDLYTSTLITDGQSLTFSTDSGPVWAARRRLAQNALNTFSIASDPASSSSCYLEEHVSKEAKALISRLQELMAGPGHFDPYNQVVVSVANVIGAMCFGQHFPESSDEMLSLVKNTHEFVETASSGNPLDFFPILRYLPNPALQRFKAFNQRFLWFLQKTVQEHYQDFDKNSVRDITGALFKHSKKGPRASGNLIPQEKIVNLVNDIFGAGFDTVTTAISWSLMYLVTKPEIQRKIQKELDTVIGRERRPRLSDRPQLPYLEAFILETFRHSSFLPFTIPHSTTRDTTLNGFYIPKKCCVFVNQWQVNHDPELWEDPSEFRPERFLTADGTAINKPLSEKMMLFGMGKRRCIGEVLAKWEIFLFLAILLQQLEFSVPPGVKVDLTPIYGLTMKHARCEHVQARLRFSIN
Chain of Glucocorticoid receptor (Homo sapiens) (P04150 whole entry, looked up, the tested form may be a part): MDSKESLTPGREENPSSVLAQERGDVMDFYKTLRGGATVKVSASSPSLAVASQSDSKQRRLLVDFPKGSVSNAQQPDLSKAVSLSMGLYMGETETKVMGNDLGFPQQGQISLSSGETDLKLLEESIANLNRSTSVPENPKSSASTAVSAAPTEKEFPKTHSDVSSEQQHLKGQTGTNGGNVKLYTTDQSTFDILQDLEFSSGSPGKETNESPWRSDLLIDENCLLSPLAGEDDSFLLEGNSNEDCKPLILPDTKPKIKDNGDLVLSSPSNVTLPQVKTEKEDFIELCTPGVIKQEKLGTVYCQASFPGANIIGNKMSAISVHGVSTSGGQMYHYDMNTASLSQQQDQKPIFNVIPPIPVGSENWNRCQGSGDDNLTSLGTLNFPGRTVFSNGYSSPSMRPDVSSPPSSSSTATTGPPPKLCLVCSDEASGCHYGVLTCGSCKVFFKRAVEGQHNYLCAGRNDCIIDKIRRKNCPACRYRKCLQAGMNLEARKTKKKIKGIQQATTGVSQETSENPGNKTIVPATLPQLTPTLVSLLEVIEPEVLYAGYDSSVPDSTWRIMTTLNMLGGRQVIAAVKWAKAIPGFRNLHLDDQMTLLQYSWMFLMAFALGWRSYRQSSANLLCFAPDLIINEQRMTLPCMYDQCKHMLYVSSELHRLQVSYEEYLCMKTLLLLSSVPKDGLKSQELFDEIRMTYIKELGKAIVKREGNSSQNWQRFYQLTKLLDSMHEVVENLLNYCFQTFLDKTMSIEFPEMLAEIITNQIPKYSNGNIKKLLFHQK
Chain of Lysosomal acid glucosylceramidase (Homo sapiens) (P04062 whole entry, looked up): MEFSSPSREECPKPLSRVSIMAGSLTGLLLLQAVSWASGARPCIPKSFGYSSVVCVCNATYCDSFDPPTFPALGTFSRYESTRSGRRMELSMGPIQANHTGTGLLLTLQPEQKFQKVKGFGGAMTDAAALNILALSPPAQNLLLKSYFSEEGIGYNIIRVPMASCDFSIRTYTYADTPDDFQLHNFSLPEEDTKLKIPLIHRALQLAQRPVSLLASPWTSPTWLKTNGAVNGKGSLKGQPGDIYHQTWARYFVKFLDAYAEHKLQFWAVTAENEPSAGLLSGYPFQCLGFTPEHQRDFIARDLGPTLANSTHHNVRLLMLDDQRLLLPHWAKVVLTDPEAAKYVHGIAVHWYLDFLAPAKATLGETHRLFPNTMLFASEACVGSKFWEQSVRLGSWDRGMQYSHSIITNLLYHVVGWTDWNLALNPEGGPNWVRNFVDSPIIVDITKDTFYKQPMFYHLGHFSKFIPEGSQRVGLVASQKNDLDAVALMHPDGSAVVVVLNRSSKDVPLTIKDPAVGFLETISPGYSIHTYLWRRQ

CN=C(NC#N)Nc1ccc(C2=NNC(=O)C[C@@H]2C)cc1
inactive and 39.8 µM (active): Potency [2]
inactive: outcome [1] | outcome [3] | outcome [4] | outcome [5]

Cc1cc(C(=O)NNCc2ccccc2)no1
active: Potency [2] 12.6 µM
inactive: outcome [1] | outcome [3] | Potency [6] > 20.6 µM | Potency [7] > 20.6 µM | outcome [4] | outcome [5]

Cc1onc(-c2ccccc2)c1C(=O)N[C@@H]1C(=O)N2[C@@H]1SC(C)(C)[C@@H]2C(=O)O
inactive: outcome [1] | outcome [3] | Potency [6] > 20.6 µM

CCCC(=O)Nc1ncnc2c1ncn2[C@@H]1O[C@@H]2COP(=O)(O)O[C@H]2[C@H]1OC(=O)CCC
inactive: outcome [1] | outcome [3] | Potency [6] > 46 µM and > 20.6 µM | Potency [7] > 46 µM | outcome [4]

Nc1c(Br)cc(Br)cc1CNC1CCC(O)CC1 (stereo not drawn)
inactive: outcome [1] | outcome [3] | Potency [6] > 20.6 µM | Potency [7] > 20.6 µM | outcome [4] | outcome [5]

CC(=O)OCC(=O)[C@@]12OC3(CCCC3)O[C@@H]1C[C@H]1[C@@H]3CCC4=CC(=O)C=C[C@]4(C)[C@@]3(F)[C@@H](O)C[C@@]12C
active: Potency [6] 0.000571 µM
inactive: outcome [1] | outcome [3]

Cc1c(C)c2c(c(C)c1O)CC[C@@](C)(CCC[C@@H](C)CCC[C@@H](C)CCCC(C)C)O2
inactive: outcome [1] | Potency [2] | outcome [3] | Potency [6] > 20.6 µM | Potency [7] > 20.6 µM | outcome [5]

C[C@]12C=CC(=O)C=C1CC[C@@H]1[C@@H]2[C@@H](O)C[C@@]2(C)[C@H]1CC[C@]2(O)C(=O)COC(=O)CCC(=O)O
inactive: outcome [1] | outcome [3]
active: Potency [6] 0.0285 µM

O=C(O)CCC(=O)C(=O)O
inactive: Potency [8] > 11.4 µM | outcome [1] | activity change, negative = inhibition [2] -11.7% [at 11.4 µM] | Potency [9] > 92 µM | Potency [10] > 92 µM | Potency [11] > 92 µM | Potency [12] > 92 µM | outcome [3] | Potency [6] > 46 µM | Potency [7] > 9.22 µM | outcome [4] | activity change, negative = cytotoxicity [13] 6.48% | outcome [14] | Potency [15] | Potency [16] | viability change, negative = cytotoxic [17] 4.65% | outcome [18] | activity change, negative = cytotoxicity [19] 6.49% | outcome [5] | outcome [20]

CCN(CC)Cc1cc(Nc2ccnc3cc(Cl)ccc23)ccc1O
inactive: outcome [1] | outcome [3] | Potency [6] > 20.6 µM | Potency [7] > 20.6 µM | outcome [4]

CCOc1ccc2c(c1)C(C)=CC(C)(C)N2
active: Potency [2] 5.01 µM
inactive: outcome [1] | Potency [9] > 92 µM | Potency [10] > 92 µM | Potency [11] > 92 µM | Potency [12] > 92 µM | outcome [3] | outcome [4] | activity change, negative = cytotoxicity [13] -9.52% | outcome [14] | Potency [15] | Potency [16] | outcome [18] | activity change, negative = cytotoxicity [19] 9.89% | outcome [5] | outcome [20]

COC(=O)CCC(=O)CN
inactive: outcome [1] | outcome [3] | Potency [6] > 20.6 µM

CC1(C)S[C@@H]2[C@H](NC(=O)[C@@H](NC(=O)N3CCNC3=O)c3ccccc3)C(=O)N2[C@H]1C(=O)O
inactive: outcome [1] | Potency [2] | outcome [3] | Potency [6] > 20.6 µM | Potency [7] > 20.6 µM | outcome [4] | outcome [5]

CCCC(=O)O[C@]1(C(=O)COC(C)=O)CC[C@H]2[C@@H]3C[C@H](F)C4=CC(=O)C=C[C@]4(C)[C@@]3(F)[C@@H](O)C[C@@]21C
active: Potency [6] 0.00371 µM
inactive: outcome [1] | outcome [3]

CC1(C)S[C@@H]2[C@H](NC(=O)Cc3ccccc3)C(=O)N2[C@H]1C(=O)O
inactive: outcome [1] | outcome [3] | Potency [6] > 20.6 µM | Potency [7] > 20.6 µM | outcome [4] | outcome [5]

COc1ccc(CCNC[C@H](O)c2ccc(O)cc2)cc1OC
inactive: outcome [1] | Potency [2] | outcome [3] | Potency [6] > 46 µM | Potency [7] > 46 µM | outcome [4] | outcome [5]

O=C1CSC2(CCN(CCCN3c4ccccc4Sc4ccc(Cl)cc43)CC2)N1
inactive: outcome [1] | outcome [3] | Potency [6] > 46 µM | Potency [7] > 9.22 µM | activity change, negative = inhibition [4] -6.21% [at 11.4 µM] | outcome [5]
active: Potency [2] 3.16 µM

CC[N+](C)(C)Cc1ccccc1Br
inactive: outcome [1] | outcome [3] | Potency [6] > 46 µM and > 20.6 µM | Potency [7] > 46 µM and > 20.6 µM | outcome [4] | outcome [5]

C[C@@H]1C[C@H]2[C@@H]3CCC4=CC(=O)C=C[C@]4(C)[C@@]3(F)[C@@H](O)C[C@]2(C)[C@@]1(O)C(=O)COP(=O)(O)O
inactive: outcome [1] | outcome [3]

CN(C)CCCN1c2ccccc2C(C)(C)c2ccccc21
active: Potency [2] 5.01 µM
inactive: Potency [8] > 11.4 µM | outcome [3] | Potency [6] > 46 µM | Potency [7] > 9.22 µM | activity change, negative = inhibition [4] -0.792% [at 11.4 µM] | outcome [5]

CN1Cc2c(N)cccc2C(c2ccccc2)C1 (stereo not drawn)
inactive: outcome [1] | Potency [6] > 20.6 µM

CCCCCCCC/C=C\CCCCCCCC(=O)O
inactive: Potency [9] > 92 µM | Potency [10] > 92 µM | Potency [11] > 92 µM | Potency [12] > 92 µM | outcome [4] | activity change, negative = cytotoxicity [13] -2.98% | outcome [14] | Potency [15] | Potency [16] | viability change, negative = cytotoxic [17] 3.98% | outcome [18] | activity change, negative = cytotoxicity [19] 16.2% | outcome [20]

CC(C)(C)C(=O)OCOC(=O)[C@@H]1N2C(=O)[C@@H](N=CN3CCCCCC3)[C@H]2SC1(C)C
inactive: outcome [1] | outcome [3] | outcome [4] | outcome [5]

O=C(O)CC/C=C\CC[C@H]1[C@@H](N2CCCCC2)[C@@H](O)C[C@@H]1OCc1ccc(-c2ccccc2)cc1
inactive: Potency [2] | Potency [6] > 46 µM | Potency [7] > 46 µM | outcome [4] | outcome [5]

CC1=C(/C=C/C(C)=C/C=C/C(C)=C/CO)C(C)(C)CCC1
inactive: Potency [9] > 92 µM | Potency [10] > 92 µM | Potency [11] > 92 µM | Potency [15] | activity change, negative = cytotoxicity [19] -3.42% | outcome [20]
active: activity change, negative = cytotoxicity [13] -116%
